Test results taken from PubChem BioAssay AID1159580 (chemical genetic matrix, 2015).
The campaign covered roughly 5,500 compounds. About 2,000 (36%) were called active. About 18% were inconclusive and are not listed. Cut-off read from the data, not from the text of the source: active = normalized growth mostly below about 0.91 (no sharp cut-off); inconclusive = no clear call, values can overlap the other calls; inactive = mostly above about 0.92. The list shows a part of the results.

Assay: chemical genetic growth profiling, strain panel (AID 1159580);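 note: tested at 20 µM; growth read once vehicle control cultures reached saturation at 30 °C; 1 = growth at the plate median or of vehicle wells; lower values mean less growth of the strain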
Conditions: growth OD

Measured: normalized growth

Cc1coc2ccccc2c1=O
inactive: S. cerevisiae deletion strains, locus YAL013W, strain DEP1, active compounds read low 0.999 | S. cerevisiae deletion strains, locus YBR021W, strain FUR4, active compounds read low 0.998 | S. cerevisiae deletion strains, locus YBR229C, strain ROT2, active compounds read low 1.01 | S. cerevisiae deletion strains, locus YCL029C, strain bik1, active compounds read low 1.02 | S. cerevisiae deletion strains, locus YDL035C, strain GPR1, active compounds read low 1 | S. cerevisiae deletion strains, locus YDL074C, strain BRE1, active compounds read low 1 | S. cerevisiae deletion strains, locus YDL101C, strain DUN1, active compounds read low 1.01 | S. cerevisiae deletion strains, locus YDL134C, strain PPH21, active compounds read low 1 | S. cerevisiae deletion strains, locus YDL185W, strain tfp1, active compounds read low 1.01 | S. cerevisiae deletion strains, locus YDL192W, strain arf1, active compounds read low 1.03 | S. cerevisiae deletion strains, locus YDR101C, strain arx1, active compounds read low 1.01 | S. cerevisiae deletion strains, locus YDR150W, strain NUM1, active compounds read low 1 | S. cerevisiae deletion strains, locus YDR162C, strain NBP2, active compounds read low 1.01 | S. cerevisiae deletion strains, locus YDR318W, strain mcm21, active compounds read low 1.02 | S. cerevisiae deletion strains, locus YDR388W, active compounds read low 1.02 | S. cerevisiae deletion strains, locus YDR502C, strain sam2, active compounds read low 1.02 | S. cerevisiae deletion strains, locus YEL061C, strain CIN8, active compounds read low 1 | S. cerevisiae deletion strains, locus YER110C, active compounds read low 1.03 | S. cerevisiae deletion strains, locus YER155C, strain BEM2, active compounds read low 1.01 | S. cerevisiae deletion strains, locus YER167W, strain BCK2, active compounds read low 1.01 | S. cerevisiae deletion strains, locus YGL078C, strain dbp3, active compounds read low 1.02 | S. cerevisiae deletion strains, locus YGL086W, strain mad1, active compounds read low 1.02 | S. cerevisiae deletion strains, locus YGL248W, strain PDE1, active compounds read low 1 | S. cerevisiae deletion strains, locus YGR078C, strain PAC10, active compounds read low 1.01 | S. cerevisiae deletion strains, locus YGR135W, strain pre9, active compounds read low 1.01 | S. cerevisiae deletion strains, locus YGR229C, strain SMI1, active compounds read low 0.991 | S. cerevisiae deletion strains, locus YGR252W, strain gcn5, active compounds read low 1.03 | S. cerevisiae deletion strains, locus YHR030C, strain SLT2, active compounds read low 0.997 | S. cerevisiae deletion strains, locus YHR079C, strain IRE1 (second series), active compounds read low 1.02 | S. cerevisiae deletion strains, locus YHR094C, strain hxt1, active compounds read low 1.02 | S. cerevisiae deletion strains, locus YHR129C, strain ARP1, active compounds read low 1 | S. cerevisiae deletion strains, locus YHR200W, strain rpn10, active compounds read low 1.03 | S. cerevisiae deletion strains, locus YIL066C, strain RNR3, active compounds read low 1.01 | S. cerevisiae deletion strains, locus YIL073C, strain SPO22, active compounds read low 1.09 | S. cerevisiae deletion strains, locus YIL125W, strain kgd1, active compounds read low 1.03 | S. cerevisiae deletion strains, locus YIR030C, strain dcg1, active compounds read low 1.03 | S. cerevisiae deletion strains, locus YJL095W, strain BCK1, active compounds read low 0.988 | S. cerevisiae deletion strains, locus YJL134W, strain LCB3, active compounds read low 0.999 | S. cerevisiae deletion strains, locus YJL168C, strain set2, active compounds read low 1.03 | S. cerevisiae deletion strains, locus YJL187C, strain SWE1 (second series), active compounds read low 1 | S. cerevisiae deletion strains, locus YJR043C, strain POL32, active compounds read low 0.992 | S. cerevisiae deletion strains, locus YJR075W, strain HOC1, active compounds read low 1 | S. cerevisiae deletion strains, locus YKL009W, strain mrt4, active compounds read low 1.02 | S. cerevisiae deletion strains, locus YKL068W, active compounds read low 1.01 | S. cerevisiae deletion strains, locus YKL085W, strain MDH1 (second series), active compounds read low 1.01 | S. cerevisiae deletion strains, locus YKL085W, strain MDH1, active compounds read low 1.01 | S. cerevisiae deletion strains, locus YKL190W, strain CNB1, active compounds read low 1 | S. cerevisiae deletion strains, locus YKR001C, strain vps1, active compounds read low 1.02 | S. cerevisiae deletion strains, locus YLR039C, strain RIC1, active compounds read low 1.01 | S. cerevisiae deletion strains, locus YLR058C, strain SHM2, active compounds read low 1 | S. cerevisiae deletion strains, locus YLR102C, strain apc9, active compounds read low 1.04 | S. cerevisiae deletion strains, locus YLR262C, strain YPT6, active compounds read low 1.01 | S. cerevisiae deletion strains, locus YLR268W, strain sec22, active compounds read low 1.01 | S. cerevisiae deletion strains, locus YLR330W, strain CHS5, active compounds read low 1.01 | S. cerevisiae deletion strains, locus YLR342W, strain FKS1 (second series), active compounds read low 1.01 | S. cerevisiae deletion strains, locus YLR371W, strain rom2, active compounds read low 1.03 | S. cerevisiae deletion strains, locus YLR418C, strain cdc73, active compounds read low 1.01 | S. cerevisiae deletion strains, locus YML016C, strain PPZ1, active compounds read low 1 | S. cerevisiae deletion strains, locus YML032C, strain rad52, active compounds read low 1.05 | S. cerevisiae deletion strains, locus YML124C, strain tub3, active compounds read low 1.02 | S. cerevisiae deletion strains, locus YMR078C, strain ctf18, active compounds read low 1.03 | S. cerevisiae deletion strains, locus YMR223W, strain ubp8, active compounds read low 1.02 | S. cerevisiae deletion strains, locus YMR263W, strain SAP30, active compounds read low 0.998 | S. cerevisiae deletion strains, locus YMR307W, strain GAS1, active compounds read low 1 | S. cerevisiae deletion strains, locus YNL067W, strain RPL9B, active compounds read low 0.992 | S. cerevisiae deletion strains, locus YNL128W, strain TEP1, active compounds read low 1.01 | S. cerevisiae deletion strains, locus YNL153C, strain GIM3, active compounds read low 0.985 | S. cerevisiae deletion strains, locus YNL233W, strain BNI4, active compounds read low 0.995 | S. cerevisiae deletion strains, locus YNL250W, strain rad50, active compounds read low 1.03 | S. cerevisiae deletion strains, locus YNL271C, strain bni1, active compounds read low 1.03 | S. cerevisiae deletion strains, locus YNL298W, strain CLA4, active compounds read low 1.02 | S. cerevisiae deletion strains, locus YNL307C, strain MCK1, active compounds read low 1.03 | S. cerevisiae deletion strains, locus YNL322C, strain KRE1, active compounds read low 1 | S. cerevisiae deletion strains, locus YNR052C, strain pop2, active compounds read low 1.04 | S. cerevisiae deletion strains, locus YOL006C, strain TOP1, active compounds read low 0.974 | S. cerevisiae deletion strains, locus YOL012C, strain htz1 0.801 | S. cerevisiae deletion strains, locus YOL147C, strain pex11, active compounds read low 1.02 | S. cerevisiae deletion strains, locus YOR061W, strain CKA2, active compounds read low 1 | S. cerevisiae deletion strains, locus YOR069W, strain VPS5, active compounds read low 0.998 | S. cerevisiae deletion strains, locus YOR136W, strain idh2, active compounds read low 1.02 | S. cerevisiae deletion strains, locus YOR144C, strain elg1, active compounds read low 1.01 | S. cerevisiae deletion strains, locus YOR184W, strain ser1, active compounds read low 1.04 | S. cerevisiae deletion strains, locus YOR316C, strain cot1, active compounds read low 1.02 | S. cerevisiae deletion strains, locus YPL055C, strain LGE1, active compounds read low 1.01 | S. cerevisiae deletion strains, locus YPL241C, strain CIN2, active compounds read low 1 | S. cerevisiae deletion strains, locus YPR119W, strain clb2, active compounds read low 1.03 | S. cerevisiae deletion strains, locus YPR141C, strain kar3, active compounds read low 1.03 | S. cerevisiae deletion strains, locus YPR163C, strain tif3, active compounds read low 1.03 | S. cerevisiae deletion strains, locus YPR167C, strain met16, active compounds read low 1.03 | S. cerevisiae deletion strains, strain wtn01, active compounds read low 1.03 | S. cerevisiae strains, strain wild type, active compounds read low 1
